60 molecules from PubChem BioAssay AID425 (Sanford-Burnham Center for Chemical Genomics, 2006) can be followed below.

Several values for one entry are separate records, joined by “and”; a condition that tells them apart may be missing. Identical values can stand only once. The whole screen tested about 110,000 compounds, of which about 190 (0.17%) were called active. No stated cut-off is given here; in the data, active means inhibition above about 50%; inactive means the rest. What follows is part of a selection rich in actives, with near analogues and random picks from the rest. Entries with a potency or affinity are not part of this list. More than one record can exist for a structure, and the calls need not agree.

The target of the test is Dual specificity protein phosphatase 6 (Rattus norvegicus) (UniProt Q64346). Description: inhibition of rat DUSP6 enzyme activity – biochemical, in vitro, primary screen (AID 425).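 Further: plate controls were vehicle for no effect and reference inhibitor for full effect.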 As to conditions: recombinant MKP-3 phosphatase activity, fluorescence; at 20 µM; stronger effect = higher value.
Dual specificity protein phosphatase 6 (Rattus norvegicus), sequence (Q64346 whole entry, looked up): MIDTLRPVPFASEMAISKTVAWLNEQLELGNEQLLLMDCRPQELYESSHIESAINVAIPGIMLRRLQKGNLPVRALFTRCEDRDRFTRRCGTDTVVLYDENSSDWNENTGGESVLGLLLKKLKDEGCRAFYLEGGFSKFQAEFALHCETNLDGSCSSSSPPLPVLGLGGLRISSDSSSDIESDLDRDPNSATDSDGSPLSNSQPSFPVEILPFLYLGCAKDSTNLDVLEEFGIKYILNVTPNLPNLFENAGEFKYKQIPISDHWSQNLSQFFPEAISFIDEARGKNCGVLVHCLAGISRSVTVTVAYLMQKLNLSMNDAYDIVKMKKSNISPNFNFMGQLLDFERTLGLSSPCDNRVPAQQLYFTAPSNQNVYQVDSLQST
In the case of `O=C1c2ccccc2C(=O)N1/N=C/c1ccc(Cl)c([N+](=O)[O-])c1`, the inhibition was -2.1% (inactive).
Consider `Cc1cc(C(=O)O)ccc1-n1c(C)ccc1C`, for which the inhibition is 55% (active) and 10.8% (inactive).
As to `COc1ccc(C(=O)NCCn2ccc3ccccc32)cc1OC`, the inhibition was -4.9% (inactive).
For the molecule `COc1ccc(/C=N/NC(=O)CCn2c3ccccc3c3ccccc32)cc1`, the inhibition is 0.1% (inactive).
With `COc1ccc(NC(=O)c2ccco2)cc1NC(=O)c1ccco1` the figure was 0.7% (inactive); with `CCOc1ccccc1C=Nc1ccc(C(N)=O)cc1`, -2.2% (inactive); with `O=C1NC(=S)N/C1=C/c1ccc(-c2cc([N+](=O)[O-])ccc2Cl)o1`, 36.3% (inactive).
Then `CCc1ccc(-n2c(C)cc(/C=N/NC(=O)c3cccnc3)c2C)cc1`, with 6.1% (inactive).
With `COc1ccc2c(c1OC)CN(C)CCc1cc3c(cc1C(O)C2)OCO3` (stereo not given) the figure was -15.6% (inactive); with `CN(C)CCC(=O)c1ccc(O)cc1`, 3.3% (inactive); with `CN(C)CCCNC(=O)c1ccc(F)cc1`, -0.5% (inactive).
As to `O=C1c2ccccc2-c2onc3ccc(N4CCCCC4)c1c23`, the inhibition was 10.8% (inactive).
Then `CCC1=NN2C(=N)/C(=C/c3ccc(OC)c(OC)c3)C(=O)N=C2S1`, with -3.5% (inactive).
Then `O=C(NCCNc1ccc(Cl)cc1[N+](=O)[O-])c1ccccc1Cl`, with 1.9% (inactive); and `O=C1C=CC(=O)c2c1c(-c1ccccc1)nn2-c1ccccc1`, with 63.4% (active); and `CC(NC(=O)C(=O)NCC1CCNCC1)c1ccccc1` (stereo not given), with 2.1% (inactive).
With `O=C1NC(=O)/C(=C\c2cc3c(cc2[N+](=O)[O-])OCO3)S1` the figure was 122% (active); with `Cc1ccc(C=C2C(=O)NC(=S)N(c3ccccc3Cl)C2=O)o1`, 11.8% (inactive); with `CCOC(=O)c1sc2ncn(C(C)C(=O)OCC)c(=O)c2c1C` (stereo not given), 0.5% (inactive).
Regarding `Cc1cccc(C=Nc2ccc(O)cc2)c1`, the inhibition is 118% (active).
As to `Cc1ccc2[nH]c(C)c(CC(=O)N/N=C/c3cccnc3)c2c1`, the inhibition was -2% (inactive).
Take `Brc1cccc(CN2CCN(C3CCN(Cc4ccccc4)CC3)CC2)c1`: the inhibition was 3.4% (inactive).
Then `Cc1ccc(C)n1-c1cc(C(=O)O)ccc1Cl`, with 101% (active); and `CC(C)(C)C(=O)/C=C(\N)c1ccccn1`, with -3.7% (inactive); and `CN1C(=O)c2oc3ccc(Br)cc3c(=O)c2C1c1ccncc1` (stereo not given), with 2.2% (inactive).
With `CN(C)S(=O)(=O)c1cc(C(=O)NCC2CCCO2)c(Cl)cc1Cl` (stereo not given) the figure was -1.6% (inactive).
Then `Cc1cc([N+](=O)[O-])ccc1NCc1ccco1`, with 0.4% (inactive); and `O=C(NCCCn1ccnc1)c1cnn2c(C(F)(F)F)cc(-c3ccc(Br)cc3)nc12`, with 2.4% (inactive); and `O=C(O/N=C1/CCCc2c1sc1nc3n(c(=O)c21)CCCCC3)c1ccc([N+](=O)[O-])cc1`, with -4.1% (inactive).
On to `Cc1ccc(C2SCC(=O)N2CCCN(C)C)cc1` (stereo not given), for which the inhibition is -0.2% (inactive).
Then `COc1ccc(/C=N/Nc2nnc(-c3ccccc3)c(-c3ccccc3)n2)cc1`, with 0.6% (inactive); and `Cc1cc(Br)cc(C)c1NC(=O)c1ccc2c(c1)OCCO2`, with 82.6% (active).
`CCOc1ccc(-c2cc(OCC)c3c(C)oc(C)c3c(=[O+]CC)c2)cc1`: the inhibition is 3.9% (inactive).
With `CC(=O)Nc1ccc(S(=O)(=O)NCC(C)NS(=O)(=O)c2ccc(NC(C)=O)cc2)cc1` (stereo not given) the figure was -11.4% (inactive).
For the molecule `CCOC(=O)c1ccc(NC(=O)COc2ccc(Cl)cc2C)cc1`, the inhibition was 2.5% (inactive).
Then `c1ccc(-c2nnc(-c3ccccn3)nc2-c2ccccc2)cc1`, with -0.7% (inactive); and `O=C1NC(=O)/C(=C\c2ccc(-c3ccc(C(=O)O)cc3)o2)S1`, with 2.5% (inactive); and `CN(C)CCCNC(=O)c1ccc(CN(c2ccccc2)S(C)(=O)=O)cc1`, with -6.3% (inactive).
Then `CCOC(=O)C1(C)C=C(Nc2ccc(S(=O)(=O)Nc3nccs3)cc2)C(=O)N1c1ccccc1` (stereo not given), with 2.7% (inactive); and `O=C(/C=C/c1ccc2c(c1)OCO2)NC1CC2CCC1C2` (stereo not given), with 3.3% (inactive).
Then `Cc1ccc(/C(O)=C(\C#N)c2nc3ccccc3[nH]2)cc1`, with 5.3% (inactive); and `COc1cc2c(=O)n(Cc3ccccc3)c(=O)n(CC(=O)C(C)(C)C)c2cc1OC`, with 4% (inactive).
Regarding `Cc1ccc(C2CC(C(F)(F)F)n3nc(C(=O)N(Cc4ccccc4)Cc4ccccc4)cc3N2)cc1` (stereo not given), the inhibition was 3.9% (inactive).
With `Cc1ccc(-n2c3c(cc(C(=O)NCCCN4CCOCC4)c2=O)C(=O)CC(C)(C)C3)cc1` the figure was -7.6% (inactive).
Then `Oc1ccc(C2Nc3ccc4ccccc4c3C3C=CCC32)cc1` (stereo not given), with 2.7% (inactive).
With `COc1cc(/C=C2\NC(=S)NC2=O)ccc1OC(=O)C12CC3CC(CC(C3)C1)C2` the figure was -2.6% (inactive); with `Cc1cc(-c2ccccc2)nc2cc(C(=O)Nc3ccc(Cl)cc3)nn12`, 3.4% (inactive); with `O=C(O)C1Nc2c(C(=O)N3CCCC3)cccc2C2C=CCC12` (stereo not given), 5% (inactive).
Take `O=C(O)c1cccc2c1NC(c1ccccc1Br)C1CC=CC21` (stereo not given): the inhibition is 15.1% (inactive).
With `CSc1nsc(SC)c1NC(=O)OCc1ccccc1` the figure was -3.9% (inactive) and 1.7% (inactive); with `Cc1nc(C)n(CC(O)COc2ccc3c(c2)CCC3)n1` (stereo not given), -16.3% (inactive).
As to `O=C(Nc1ccccc1Cl)c1cccc(NC(=O)C(F)(F)F)c1`, the inhibition was 98.8% (active).
Take `O=C1CN(S(=O)(=O)CCOc2ccccc2)CC(=O)N1CCOc1ccccc1`: the inhibition was 3.6% (inactive).
With `Cc1cc(O)c2c(-c3ccccc3)cc(=O)oc2c1`, the inhibition was -1.9% (inactive).
With `COc1ccc(/C=C2\SC(=O)N(CC(=O)Nc3ccc(C)cc3C)C2=O)cc1` the figure was -0.5% (inactive).
Take `O=C1CC(c2cccs2)CC2=C1C(c1ccsc1)Nc1ccccc1N2` (stereo not given): the inhibition is -0.1% (inactive).
For `C=CCN1C(=O)/C(=C\c2ccc(I)o2)C(=O)NC1=S`, the inhibition is 4.5% (inactive).
Consider `O=C1OCCC1Sc1nc2ccccc2[nH]1` (stereo not given), for which the inhibition is -11% (inactive).
For `COc1ccc(-c2cc3ccccc3n2CC(O)CN2CCN(CCO)CC2)cc1` (stereo not given), the inhibition was -0.9% (inactive).
Regarding `CCOc1ccc(N(CC(=O)NCc2ccc(OC)cc2)S(=O)(=O)c2ccc(Br)cc2)cc1`, the inhibition is -0.5% (inactive).

The term inhibition denotes the drop in the measured response relative to a control, in per cent.
